A selection: hits, their analogues and other compounds. The true share with any hit is near 2.4%.
GLS inhibitor – blocks human kidney-isoform glutaminase activity; GLS enzymatic activity, qHTS titration; Potency, µM (titrated, usually from 45.5 µM), inactives show at the highest dose activity change, negative = inhibition, actives largely listed as inhibitors; hit rate 0.21% among 410,000; further: on the % scale 0 is the no-effect control and ±100 the full control effect
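hKGA in 45 mM KH2PO4 pH 8.2, 0.02% Tween-20 with pin-transferred compounds; 1 mM L-glutamine (stock) plus glutamate oxidase/HRP/Amplex Red coupling added. Fluorescence read initially and after 30 min at RT.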
POLH inh – inhibitors of human DNA polymerase eta; recombinant Pol eta, fluorescent DNA replication assay; Potency, µM (doses to about 114 µM), inactives show top-dose activity change, negative = inhibition, actives largely listed as inhibitors; hit rate 1.2% among 390,000; AID 588591; further: on the % scale 0 is the no-effect control and ±100 the full control effect
Target sequence (Q9Y253 whole entry, looked up): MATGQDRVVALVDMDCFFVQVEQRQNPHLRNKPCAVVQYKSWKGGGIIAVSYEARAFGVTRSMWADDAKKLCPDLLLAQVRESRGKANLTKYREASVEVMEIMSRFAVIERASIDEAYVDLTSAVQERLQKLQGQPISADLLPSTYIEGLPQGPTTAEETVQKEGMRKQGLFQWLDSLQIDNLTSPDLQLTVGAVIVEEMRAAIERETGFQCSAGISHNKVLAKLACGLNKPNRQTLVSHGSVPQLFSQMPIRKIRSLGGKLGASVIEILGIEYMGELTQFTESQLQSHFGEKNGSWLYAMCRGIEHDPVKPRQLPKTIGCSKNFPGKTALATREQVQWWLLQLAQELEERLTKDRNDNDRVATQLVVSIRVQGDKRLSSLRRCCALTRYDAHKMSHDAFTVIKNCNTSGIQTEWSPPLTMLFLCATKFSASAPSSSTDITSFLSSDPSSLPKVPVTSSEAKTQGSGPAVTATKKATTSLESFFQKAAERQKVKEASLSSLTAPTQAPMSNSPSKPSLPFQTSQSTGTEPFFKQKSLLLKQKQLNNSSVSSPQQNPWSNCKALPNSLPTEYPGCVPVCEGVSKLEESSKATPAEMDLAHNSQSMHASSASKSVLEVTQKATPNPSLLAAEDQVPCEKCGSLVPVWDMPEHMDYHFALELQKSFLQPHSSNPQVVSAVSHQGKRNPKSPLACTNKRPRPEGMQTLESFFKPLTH
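Pol eta (10 nM) was preincubated with compounds for 15 min at room temperature, after which fluorescent replication substrate (50 nM final) was added to start the reaction. Fluorescence was read kinetically at 0 and 10 min.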
POLB inh – blocks human DNA polymerase beta activity. Pol beta primer extension/strand displacement, fluorescence kinetic. Potency, µM (series often up to 114 µM), inactives show at the highest dose activity change, negative = inhibition, usual class: inhibitors. hit rate 1.3% among 340,000; further: on the % scale 0 is the no-effect control and ±100 the full control effect
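Curves were derived by four-parameter Hill fits of normalized qHTS data. The kinetic fluorescent primer-extension read was taken at 0 and 10 min after 50 nM substrate, following a 15 min room-temperature preincubation of 10 nM enzyme with compounds.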
Pol iota inh – inhibitors of human DNA polymerase iota. Q9UNA4. Pol iota fluorescent replication assay, 10 min. Potency, µM (highest dose often 115 µM), for the others: at the top dose activity, negative = inhibition, hits mostly inhibitors. hit rate 1% among 390,000. AID 588590
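Fluorescent replication assay read twice, at 0 min and 10 min after adding 50 nM (final) substrate. Enzyme (10 nM) and compounds were first incubated 15 min at room temperature; enzyme-free buffer wells were negative controls.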
APEX1 inh – inhibitors of human APE1 endonuclease | hit rate 0.35% among 350,000 | AID 2517 | recombinant APE1, TAMRA/BHQ-2 abasic DNA cleavage fluorescence | Potency, µM (doses to about 65.8 µM), for inactives: top-dose activity change, negative = inhibition, usual class: inhibitors;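 further: plate controls were vehicle for no effect and reference inhibitor for full effect; nearly all actives have a fitted effect of over 55% in size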
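Incision of a quenched TAMRA/BHQ-2 THF abasic-site duplex (50 nM) by 0.75 nM APE1, after 15 min compound preincubation, measured as fluorescence increase over three 60 s reads. Values normalized to buffer, DMSO and NSC13755 control wells.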
Pol kappa inh – blocks human DNA polymerase kappa activity | purified Pol kappa, fluorescent DNA synthesis assay, 10 min | Potency, µM (top dose mostly 107 µM), for inactives: at the top dose activity, negative = inhibition, hits mostly inhibitors | hit rate 0.53% among 400,000 | AID 588579; further: on the % scale 0 is the no-effect control and ±100 the full control effect
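Kinetic fluorescence readout at 0 and 10 min followed reaction start with substrate at 50 nM final. Beforehand, enzyme (10 nM Pol kappa) stood 15 min with compound at room temperature; buffer-only wells were negative controls.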
* = called active by the depositor; ? = inconclusive; . = not tested or not shown; [ ] = dose if it differs, or a comment. The call rests on the fitted dose curve; in most records, active means well fitted curve in the direction sought with a large enough effect; inconclusive means small, poorly fitted or top-dose-only effect, or another doubt; inactive means no such curve, though single readings can be large; an effect the other way counts as inactive or inconclusive. Potency means the concentration at half of the fitted maximal effect.

SMILES | GLS inhibitor | POLH inh | POLB inh | Pol iota inh | APEX1 inh | Pol kappa inh
COc1cccc(Oc2coc3c(CN4CCOCC4)c(O)ccc3c2=O)c1 | 22.3% | -5.2% | -29.6% | 6.2% | -3.8% | -16.0%
O=C(O)COc1cccc(NC(=O)c2ccccc2)c1 | 0.0% | 79.4µM* | 2.3% | ? | 0.9% | -3.4%
O=C1/C(=C/c2ccco2)CCC1C1CCCC1 (stereo unspecified) | -2.2% | -13.7% | 1.6% | 27.2% | 1.7% | 12.5%
COc1ccc(N(CC(C)C)S(=O)(=O)c2nnc(NC(=O)c3ccco3)s2)cc1 | 8.5% | 79.4µM* | 0.5% | ? | -12.5% | -17.8%
Cc1ccc(CNC(=O)CN(C)S(=O)(=O)c2ccc(Br)s2)cc1 | -4.2% | -8.2% | 1.3% | 24.5% | . | 14.0%
COc1cccc(/C=N/Nc2nc(Nc3ccc([N+](=O)[O-])cc3)nc(N3CCCC3)n2)c1O | 0.7% | 22.4µM* | ? | ? | -11.8% | 14.1µM*
C/C(=N\OCC(=O)OCC(=O)NCc1ccccc1)c1ccc2c(c1)OCO2 | 14.2% | 20µM* | . | 39.8µM* | 9.9% | ?
CCOc1ccc(NC(=O)CN2C(=O)S/C(=C/c3cccn3C)C2=O)cc1 | 0.0% | -5.9% | 40.5% | 34.0% | 19.2% | -9.3%
Cc1ccccc1-c1cc(C(=O)NCc2ccc(OC(F)(F)F)cc2)nn1CC1CC(c2cccc([N+](=O)[O-])c2)=NO1 (stereo unspecified) | -7.6% | -12.8% | . | -5.4% | -4.0% | -0.5%
O=c1/c(=C\c2cccn2-c2ccccc2)sc2nc3ccccc3n12 | 12.5% | 4.8% | 9.0% | 19.4% | 15.3% | -1.1%
O=C(OC[C@H]1O[C@@H](OC(=O)c2cc(O)c(O)c(OC(=O)c3cc(O)c(O)c(O)c3)c2)[C@H](OC(=O)c2cc(O)c(O)c(OC(=O)c3cc(O)c(O)c(O)c3)c2)[C@@H](OC(=O)c2cc(O)c(O)c(OC(=O)c3cc(O)c(O)c(O)c3)c2)[C@@H]1OC(=O)c1cc(O)c(O)c(OC(=O)c2cc(O)c(O)c(O)c2)c1)c1cc(O)c(O)c(OC(=O)c2cc(O)c(O)c(O)c2)c1 | . | . | . | -104.3% | 0.0053µM* | -99.1%
O=C(NNC(=O)c1ccccc1F)c1ccc2nc[nH]c2c1 | -10.4% | ? | ? | -25.3% | -5.4% | -14.8%
Cc1cc(NS(=O)(=O)c2ccc(NC(=O)C(F)(F)F)cc2)nc(C)n1 | 5.7% | 3.2% | 56.2µM* | 23.6% | -1.3% | -6.2%
CCOC(=O)C1=C(N)n2c(s/c(=C/c3ccco3)c2=O)=C(C(=O)OC)C1c1ccco1 (stereo unspecified) | -1.3% | ? | 28.2µM* | ? | ? | ?
Cc1ccccc1CSCC(=O)NC(=O)NCc1ccco1 | 10.4% | ? | 11.2µM* | 31.6µM* | ? | ?
CNC(=O)c1c[nH]c2ccc(S(=O)(=O)Nc3ccccc3F)cc2c1=O | -5.7% | ? | ? | -29.6% | 35.6% | -5.7%
CCOc1ccc(C(=O)c2ccc(OC)c(O)c2O)cc1 | . | . | . | . | 13.1% | 12.6µM*
NC(=O)c1ccsc1NC(=O)COC(=O)c1cc(=O)[nH]c2ccccc12 | -22.9% | 39.8µM* | . | ? | 20.6% | -16.4%
CS(=O)(=O)c1ccc(C(=O)OCC(=O)N2CC(=O)Nc3ccccc32)cc1[N+](=O)[O-] | . | . | . | 50.1µM* | . | -2.6%
Cc1nn2c(C)c(C(=O)N3CCN(c4ccccc4)CC3)cnc2c1-c1ccccc1 | 13.2% | -5.9% | ? | -5.2% | . | 0.6%
O=C(CSc1ncccn1)c1ccccc1Br | 24.1% | -9.0% | -20.1% | 2.2% | -4.8% | -3.8%
COc1ccc(Br)cc1/C=C/C(=O)Nc1ccc2ccccc2c1 | -4.6% | -21.8% | 18.2% | 24.5% | -19.8% | -0.5%
CN1C(=O)c2ccccc2Sc2ccc(NC(=O)Cc3c(F)cccc3Cl)cc21 | -6.5% | -14.8% | 20µM* | ? | . | -9.9%[60.1 µM]
O=c1cc(-c2ccc(O)cc2)oc2c(-c3c(O)cc(O)c4c(=O)cc(-c5ccc(O)cc5)oc34)c(O)cc(O)c12 | -18.7% | 25.1µM* | . | ? | 22.0% | ?
COc1cccc(N=c2oc3ccccc3cc2-c2nc3ccccc3[nH]2)c1 | -11.2% | -1.0% | 1.5% | ? | -5.3% | -9.9%
CN(C(=O)CSc1nnc(-c2ccc(Cl)cc2)n1C)C1CCS(=O)(=O)C1 (stereo unspecified) | -4.4% | -12.5% | . | 11.4% | 18.2% | 17.8%
CCOc1ccc(CNC(=O)c2cc3c(s2)-c2ccccc2OC3)cc1 | 6.3% | -20.1% | 31.6µM* | ? | . | -35.8%

Screening data from PubChem BioAssay.
